According to PubChem BioAssay (NCI):
Compounds without any hit were thinned out: in the full panel of roughly 83,000, 20% have a hit.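 In brief: 96-well plates, 48 h treatment, single concentration, percent growth endpoint.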 Calls of active or inactive are those of the source. How the source made its calls: active means growth percent below 10; inactive means the rest.

What was measured:
Test in all cases: NCI-60 one-dose screen, 48 h (100 = growth as untreated, 0 = no growth, -100 = all killed)
DU-145 prostate = details: 10 µM unless noted
MALME-3M melanoma = details: 10 µM unless noted
MDA-MB-231 breast = details: 10 µM unless noted
RXF 393 renal = details: 10 µM unless noted
SF-268 CNS = details: 10 µM unless noted
SF-295 CNS = details: 10 µM unless noted
UACC-257 melanoma = details: 10 µM unless noted
M14 melanoma = details: 10 µM unless noted
HCT-15 colon = details: 10 µM unless noted
SNB-75 CNS = details: 10 µM
SNB-19 CNS = details: 10 µM unless noted
U251 CNS = details: 10 µM unless noted
SK-MEL-5 melanoma = details: 10 µM unless noted
UACC-62 melanoma = details: 10 µM unless noted
LOX IMVI melanoma = details: 10 µM unless noted
SK-MEL-28 melanoma = details: 10 µM unless noted
K-562 leukemia = details: 10 µM unless noted
SF-539 CNS = details: 10 µM unless noted
HT29 colon = details: 10 µM unless noted
PC-3 prostate = details: 10 µM unless noted

| SMILES | growth (DU-145 prostate) | growth (MALME-3M melanoma) | growth (MDA-MB-231 breast) | growth (RXF 393 renal) | growth (SF-268 CNS) | growth (SF-295 CNS) | growth (UACC-257 melanoma) | growth (M14 melanoma) | growth (HCT-15 colon) | growth (SNB-75 CNS) | growth (SNB-19 CNS) | growth (U251 CNS) | growth (SK-MEL-5 melanoma) | growth (UACC-62 melanoma) | growth (LOX IMVI melanoma) | growth (SK-MEL-28 melanoma) | growth (K-562 leukemia) | growth (SF-539 CNS) | growth (HT29 colon) | growth (PC-3 prostate) |
| --- | --- | --- | --- | --- | --- | --- | --- | --- | --- | --- | --- | --- | --- | --- | --- | --- | --- | --- | --- | --- |
| Cn1c(=O)c2[nH]c(C3CC=CCC3)nc2n(C)c1=O (stereo unspecified) | 101% (inactive) | 107% (inactive) | 94.6% (inactive) | 115% (inactive) | 96% (inactive) | 89.5% (inactive) | 116% (inactive) | 111% (inactive) | 106% (inactive) | 93.9% (inactive) | 100% (inactive) | 105% (inactive) | 111% (inactive) | 96% (inactive) | 105% (inactive) | 117% (inactive) |  |  |  |  |
| N#Cc1c(Nc2ccccc2)nc2n(c1=O)-c1ccccc1Sc1ccccc1-2 | 90% (inactive) |  | 63.7% (inactive) | 82.2% (inactive) | 85.3% (inactive) | 84% (inactive) | 105% (inactive) | 95.1% (inactive) | 90.3% (inactive) |  | 77.9% (inactive) | 89.4% (inactive) | 68.1% (inactive) | 69.1% (inactive) | 83.9% (inactive) | 83.8% (inactive) | 57.6% (inactive) | 84.4% (inactive) | 84.1% (inactive) |  |
| CCCCN(CCCC)c1ccc(C(=N)c2ccc(N(CCCC)CCCC)cc2)cc1 | -98.6% (active) | -64.5% (active) | -90.3% (active) | -94.8% (active) | -95.9% (active) | -83.5% (active) | -81.1% (active) | -90.3% (active) | -91.9% (active) |  | -82.8% (active) | -92.9% (active) | -97% (active) | -81.6% (active) | -97.2% (active) | 9.39% (active) |  | -91.3% (active) | -81.1% (active) | -94.4% (active) |
| Cc1ccc2nc(Cl)cc(=O)n2c1 | 124% (inactive) | 135% (inactive) | 111% (inactive) | 117% (inactive) | 114% (inactive) | 113% (inactive) | 112% (inactive) | 104% (inactive) | 102% (inactive) | 115% (inactive) | 105% (inactive) | 119% (inactive) | 120% (inactive) | 102% (inactive) | 112% (inactive) | 120% (inactive) |  |  |  | 96.9% (inactive) |
| COc1cc(Nc2ncccc2C(=O)NCc2cn(Cc3cccc(Oc4ccccc4)c3)nn2)cc(OC)c1 | 68.9% (inactive) | 56.1% (inactive) | 26.3% (inactive) | 64.2% (inactive) | 47.2% (inactive) | 28.3% (inactive) | 74% (inactive) | 31.2% (inactive) | 32.9% (inactive) |  | 59.9% (inactive) | 34.7% (inactive) | 19.5% (inactive) | 32.7% (inactive) | 43.6% (inactive) | 67% (inactive) |  | 38.5% (inactive) | 8.47% (active) | 57.2% (inactive) |
| O=C1CCCCC1(c1ccccc1)c1ccccc1 |  |  | 101% (inactive) | 93.8% (inactive) | 98.2% (inactive) | 97% (inactive) | 106% (inactive) | 99% (inactive) |  | 88.8% (inactive) | 100% (inactive) | 108% (inactive) | 99.1% (inactive) | 99.7% (inactive) | 94% (inactive) | 95.6% (inactive) |  | 94% (inactive) |  |  |
| O=C(NCc1cn(Cc2cccc(Oc3ccccc3)c2)nn1)c1cccnc1Nc1ccc(F)cc1 | 63.6% (inactive) | 67.5% (inactive) | 42.2% (inactive) | 65.9% (inactive) | 67.7% (inactive) | 50.7% (inactive) | 76.8% (inactive) | 48.1% (inactive) | 31.3% (inactive) |  | 72.9% (inactive) | 55.3% (inactive) | 40.8% (inactive) | 43% (inactive) | 54.4% (inactive) | 72.4% (inactive) |  | 62.6% (inactive) | 38.3% (inactive) | 89.3% (inactive) |
| C=COC(=O)CCCCCCCCC | 114% (inactive) | 104% (inactive) | 102% (inactive) | 106% (inactive) | 101% (inactive) | 115% (inactive) | 107% (inactive) | 108% (inactive) | 113% (inactive) |  | 97.6% (inactive) | 105% (inactive) | 107% (inactive) | 99.2% (inactive) | 98.5% (inactive) | 106% (inactive) |  | 113% (inactive) | 100% (inactive) | 102% (inactive) |
| C=C1C(=O)O[C@H]2[C@H]1CC/C(COC(=O)NCc1ccccc1OC)=C\CC[C@@]1(C)O[C@@H]21 | 20.1% (inactive) | 68.8% (inactive) | 46.2% (inactive) | 10% (inactive) | 53.1% (inactive) |  |  | 33% (inactive) |  | 77.4% (inactive) | 57.6% (inactive) | 74.8% (inactive) | 92.8% (inactive) | 23.4% (inactive) | 5.34% (active) | 47.5% (inactive) |  | 28.7% (inactive) | -3.76% (active) |  |
